# Assay outcomes from PubChem.
# Hits are enriched below; roughly 7.9% of the tested compounds scored in any of these assays.
# MCF10A rereplic = DNA re-replication induction in MCF 10a cells; MCF 10A DNA re-replication, Hoechst nuclear intensity, 48 h; AID 624296; Potency, µM (top dose mostly 46.1 µM), without a hit: at the top dose activity, positive = re-replication, most hits filed as activators; 2.9% of 350,000 active; note: % of control where 0% means no effect; nearly all actives have a fitted effect of over 50% in size
# SW480 rereplic = DNA re-replication induction in SW480 cells. SW480 DNA re-replication, Hoechst DNA content imaging, 48 h. Potency, µM (top dose mostly 46.1 µM), inactives show at the highest dose re-replication activation, most hits filed as activators. 1.8% of 340,000 active; note: % of control where 0% means no effect; nearly all actives have a fitted effect of over 55% in size
#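 Quantitative HTS format with DMSO vehicle controls; 48 hr drug incubation at 37 C, then 40 min Hoechst staining and scanning imager measurement at 405 nm excitation.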
# KB-3-1 cytotox = kills parental KB-3-1 adenocarcinoma cells; KB-3-1 viability, CellTiter-Glo ATP luminescence, 72 h; Potency, µM (doses to about 46.1 µM), usual class: cytotoxic; 1.4% of 400,000 active; note: % is set by controls: 0 for no effect and ±100 for the full control effect; nearly all actives have a fitted effect of over 60% in size
#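 Screening of KB-3-1 cells (DMEM, 10% FBS, phenol-red free) ran from lowest to highest compound concentration; after 72 h at 37 °C viability was read luminescently and curves fitted.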
# KB-V1 cytotox = KB-V1 MDR subline cytotoxicity | KB-V1 MDR cells viability, CellTiter-Glo, 72 h | 3.4% of 400,000 active | Potency, µM (top dose mostly 46.1 µM), actives largely listed as cytotoxic | AID 1347076; note: % is set by controls: 0 for no effect and ±100 for the full control effect; nearly all actives have a fitted effect of over 60% in size
#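 KB-V1 MDR subline cells in DMEM (phenol-red free, 10% FBS) exposed to compounds in qHTS concentration series for 72 h at 37 degrees C. Viability read by CellTiter-Glo luminescence; concentration-effect curves fitted after normalization and correction.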
# HT1080 IDH1KD tx = kills HT-1080 cells with IDH1 knockdown; HT-1080 IDH1 knockdown viability, ATP luminescence, 48 h; Potency, µM (top dose mostly 46.1 µM), inactives show at the top dose activity, negative = toxicity, most hits filed as cytotoxic; 2% of 360,000 active; AID 686971;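 note: 0% = DMSO wells and -100% = cell-free medium wells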
#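 % activity derives from luminescence (CellTiter-Glo), normalised to DMSO and no-cell wells. HT-1080-IDH1KD cells, 750/well, had 48 h compound exposure at 37 °C.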
# HT1080NT lethal = kills 2HG-producing HT-1080-NT fibrosarcoma cells; AID 686970; Potency, µM (titrated, usually from 46.1 µM), for the others: top-dose activity, negative = less viability, usual class: cytotoxic; 1.6% of 360,000 active; HT-1080-NT fibrosarcoma viability, CellTiter-Glo ATP luminescence, 48 h;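 note: NT is the 2HG producing partner of a matched IDH1 knockdown line; 0% = DMSO-treated cells and -100% = media-only wells without cells; nearly all actives have a fitted effect of over 55% in size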
#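 Toxicity toward the 2HG-producing NT line was scored as %Activity, normalised to DMSO and no-cell wells, from CellTiter-Glo luminescence after 48 hours' treatment.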
# * marks the source's active call; other numbers are inactive results; i = inactive; ? = inconclusive; . = no result given; ! = repeats disagree; [ ] = remark or other dose. Calls come from the whole dose curve; as a rule, active = well fitted curve in the direction sought with a large enough effect; inconclusive = small, poorly fitted or top-dose-only effect, or another doubt; inactive = no such curve, though single readings can be large; an effect the other way counts as inactive or inconclusive. Potency is the fitted concentration of half-maximal effect.
SMILES,MCF10A rereplic,SW480 rereplic,KB-3-1 cytotox,KB-V1 cytotox,HT1080 IDH1KD tx,HT1080NT lethal
Cc1ccc(C)c(Sc2ccc(NC(=O)CCN3C(=O)NC4(CCCC4)C3=O)cc2)c1,23.1µM*,6.4%,i,i,?,?
N#C/C(=C(/O)c1ccc([N+](=O)[O-])o1)c1nc2ccccc2[nH]1,3.26µM*,?,?,?,-0.9%,23.9%
COc1ccc(OC)c(-c2cc(C(=O)NCc3cccs3)no2)c1,?,22.5%,i,16.4µM*,?,-27.2%
O=[N+]([O-])c1c(Nc2ccc(Br)cc2)ccc2nonc12,-0.4%,-3.8%,i,i,21.6%,12.3%
Cc1ccc(NCCN(C)C)c2c(=O)c3cc(O)ccc3sc12,8.0%,?,?,11.6µM*,?,?
CCCCn1cnc2c(SCc3ccc(Br)cc3)nc(N)nc21,?,1.1%,i,i,16.4µM*,14.6µM*
O=S(=O)(Nc1cccc(C(F)(F)F)c1)c1ccc(-c2cnc(C3CC3)o2)cc1,.,.,10.3µM*,8.2µM*,.,.
CCN(CC)S(=O)(=O)c1c(OC)cc(C)c(Cl)c1C,18.6%,1.16µM*,i,i,-2.2%,-2.5%
CCc1cc2cc(C)cc(C)c2nc1SCC(=O)N1CCN(C(=O)c2ccco2)CC1,?,-1.2%,?,23.1µM*,-1.5%[9.24 µM],-0.1%
COCC(C)Nc1ccc(S(=O)(=O)N2CCCC2)cc1[N+](=O)[O-] (configuration not stated),0.7%,-3.1%,i,i,-2.2%,3.5%
CCOc1ccccc1NS(=O)(=O)c1cc(-c2cnc(C3CC3)o2)ccc1C,.,.,?,i,.,.
CN(C(=O)CSc1nnc(-c2ccccc2)n1C)C1CCS(=O)(=O)C1 (configuration not stated),0.8%,0.1%,?,i,18.3%,23.8%
C=CCC[C@H](Cc1ccc(F)cc1)C(=O)OC[C@@H](NC(=O)[C@@H](CC=C)CC(=O)N[C@@H](CO)Cc1ccccc1)C(C)(C)C,32.8%,?,?,i,?,?
Cn1c(=O)c2c(-c3ccccc3)n(C3CCCCC3)cc2n(C)c1=O,-0.9%,-5.4%,i,20.6µM*,17.1%,6.3%
COc1ccc(C)cc1Nc1cc(C)nc2nc(C)nn12,23.5%,?,8.2µM*,?,-24.0%,-21.5%
CCN(CC(=O)NCc1cccs1)C(=O)c1cc(S(=O)(=O)NCc2ccccc2)ccc1C,-4.9%,-3.6%,i,i,9.0%,8.4%
CC(=O)Nc1ccc(NC2=C(Cl)C(=O)c3ccccc3C2=O)cc1,?,5.17µM*,16.4µM*,?,2.91µM*,4.61µM*
O=P(Cc1ccccc1)(Cc1ccccc1)c1ccccc1,-1.0%,-3.0%,i,18.4µM*,-6.9%,0.8%
COc1ccccc1NS(=O)(=O)c1ccc(C(=O)NCCCN2CCOCC2)cc1,-6.8%,8.2µM*,i,i,-1.0%,-0.7%
Cc1ccc(CCNC(=O)c2ccc3c(c2)N(Cc2cccc(F)c2)C(=O)c2ccccc2S3)cc1,.,.,i,i,.,.
CC(C)(C)N(Cc1ccccc1)C(=O)COC(=O)[C@@H]1CCCN1C(=O)c1cccs1,5.1%,0.6%,i,i,-1.2%,1.8%
CC(C)C[C@@H](NC(=O)[C@H](Cc1ccccc1)NC(=O)c1cnccn1)B(O)O,?,0.003µM*,.,.,.,.
CC[C@@H](C)[C@H](NC(=O)OCc1ccccc1)c1nnc([C@@H](NC(=O)OCc2ccccc2)[C@@H](C)CC)o1,-19.6%,2.1%,i,i,-5.0%,-3.1%
O=C(NN1C(=O)/C(=C/c2ccc(O)cc2)SC1=S)c1cccc(O)c1,-5.7%,-11.2%,i,i,11.2%,-0.1%
Cc1occc1-c1nnc(SCC(=O)c2c[nH]c3ccccc23)n1C,3.9%,-1.5%,?,i,-12.3%,-9.6%
SMILES,MCF10A rereplic,SW480 rereplic,KB-3-1 cytotox,KB-V1 cytotox,HT1080 IDH1KD tx,HT1080NT lethal
COc1ccccc1NC(=O)C(=O)N/N=C(\C)CC(=O)Nc1ccc(OCc2ccccc2)cc1,16.7%,-1.0%,?,i,-6.0%,-1.4%
COc1ccc(S(=O)(=O)N2CCCC(C(=O)N3CCOCC3)C2)cc1C (configuration not stated),23.6%,19.7%,i,i,-10.6%,2.5%
Cc1ccc(-c2nc3ccccc3o2)cc1NC(=O)Cc1ccc(Cl)cc1,.,.,i,i,.,.
Cc1csc(CNc2ncnc3ccc(-c4ccc5c(c4)OCCO5)cc23)c1,?,-2.7%,?,i,.,.
COc1ccc2c(c1)O[C@H](c1ccc3c(c1)OCO3)[C@@H](OC(=O)Nc1cc(OC)c(OC)c(OC)c1)C2=O,?,11.6µM*,.,.,.,.
O=C(CNC(=O)c1ccc2c(c1)OCO2)Nc1ncccc1O,-10.3%,-48.8%,i,i,2.8%,7.6%
CCCC(=O)Nc1ccc(S(=O)(=O)Nc2cc(OC)ncn2)cc1,-0.4%,-26.1%,?,?,7.6%,0.3%
O=C(CSc1nnc2ccccn12)Nc1cccc(S(=O)(=O)N2CCOCC2)c1,-1.5%,-1.6%,i,i,4.3%,7.1%
O=C(CN1C(=O)/C(=C/c2ccccc2F)SC1=S)NC1C=CS(=O)(=O)C1 (configuration not stated),8.1%,-2.9%,i,?,13.2%,14.0%
COc1ccccc1C(=O)Nc1nc2ccccc2[nH]1,-2.9%,5.4%,2.31µM*,4.11µM*,1.3µM*,1.46µM*
CCN(Cc1ccncc1)Cc1nc(Cc2ccccc2Cl)no1,3.1%,1.3%,?,i,-17.0%,?
CN1CCN(CCCN2c3ccccc3Sc3ccc(Cl)cc32)CC1,11.6µM*,38.1%,?,16.4µM*!,20.6µM*!,14.6µM*!
O=C(NCc1ccccc1)C(=O)Nc1nc(C23CC4CC(CC(C4)C2)C3)cs1,?,?,?,7.31µM*,-1.6%,-4.6%
CN(C)c1cccc(C(=O)OCc2cc(=O)oc3cc(O)ccc23)c1,?,?,?,i,5.9%,-7.6%
O=C(NNc1ccccc1)C(=O)NNS(=O)(=O)c1ccc([N+](=O)[O-])cc1,-3.5%,-10.8%,?,i,5.8µM*,2.06µM*
COC(=O)c1sc(-c2ccc(C(C)(C)C)cc2)cc1NC(=O)COCC(=O)O,20.6µM*,-3.6%,i,i,20.6µM*,16.4µM*
C/C(=N\NC(=O)c1cccc(N/N=C(\C)c2cc(O)ccc2O)c1)c1cc(O)ccc1O,0.0%,?,?,?,18.4µM*,23.1µM*
